Test [1] in a line: NCI Yeast Anticancer Drug Screen. Data for the rad50 strain (AID 155).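 Also: 0% = growth of vehicle-only cultures of the same strain.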 To be noted: S. cerevisiae rad50 strain growth inhibition; at 50.0 µM; hits give high values. The method, boiled down:
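Readout: growth inhibition relative to vehicle-treated cultures. Compound exposure was carried out in a genetically defined yeast strain deficient in DNA damage repair.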

Test [2] is described as follows: NCI Yeast Anticancer Drug Screen. Data for the mec2-1 strain (AID 157). To be noted: S. cerevisiae mec2-1 strain, at 50.0 µM, hits give high values. In short, it runs like this:
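Growth inhibition is read against vehicle-treated controls after compound exposure of the mec2-1 yeast strain, which is defective in DNA damage repair or cell cycle control.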

Test [3] in a line: NCI Yeast Anticancer Drug Screen. Data for the sgs1 mgt1 strain (AID 161).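 Also: 0% = growth of cultures given vehicle only.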 To be noted: S. cerevisiae sgs1 mgt1 strain, at 50.0 µM, hits give high values. The method, boiled down:
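Compounds are added to genetically altered yeast, and growth is compared with cultures given vehicle alone to give percent inhibition.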

Test [4] is described as follows: NCI Yeast Anticancer Drug Screen. Data for the cln2 rad14 strain (AID 165).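 Also: 0% = growth equal to vehicle treated cultures.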 As to conditions: S. cerevisiae cln2 rad14 strain, at 50.0 µM, hits give high values. The method, boiled down: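 Growth inhibition, relative to vehicle-treated controls, is the read-out. The test organism is a yeast strain with defined genetic alterations, cln2 rad14.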
A short description of test [5]: NCI Yeast Anticancer Drug Screen. Data for the bub3 strain (AID 167). As to conditions: S. cerevisiae bub3 mutant strain, at 50.0 µM, hits give high values. The method, boiled down:
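Readout: yeast growth inhibition, expressed relative to vehicle-only wells. The test organism is a mutant strain from a panel with lesions in DNA repair or checkpoint genes.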

Test [6] is described as follows: NCI Yeast Anticancer Drug Screen. Data for the mlh1 rad18 strain (AID 175). As to conditions: S. cerevisiae mlh1 rad18 strain growth inhibition; at 50.0 µM; hits give high values. The method, boiled down: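 Cells of a genetically altered yeast strain, deficient in DNA damage repair, were treated with compound. Their growth was then compared with that of vehicle-treated cultures to give inhibition.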

Compounds without any hit were thinned out: in the full panel of roughly 79,000, 15% have a hit. A number with no mark means an inactive call. Active and inactive are the calls of the source. Rule as the data show it: active = growth inhibition above about 70%; inactive = the rest.

In the case of `Cc1ccc(C(C)C)cc1NC(=O)NCCCl`, the growth inhibition is -9.8% in test [1]; 10.6% in test [2]; 2.8% in test [3]; -33.3% in test [4]; -9.6% in test [5]; -6.4% in test [6].
Consider `C=CC(=NC(C)(C)C)Nc1ccc(Cl)cc1`, for which the growth inhibition is -13% in test [1]; -6.8% in test [2]; -36.2% in test [3]; -14.6% in test [4]; -19.2% in test [5]; 3.4% in test [6].
Take `CCCCN1C(=O)c2ccccc2C1=O`: the growth inhibition in test [1] was 5.55%; in test [2] it was -10.7%; in test [3] it was 27.2%; in test [4] it was 7.9%; in test [5] it was 9.45%; in test [6], 13.4%.
As to `CCCCCCCCCCCCCCCCCCOCCCCCCCCCCCC`, the growth inhibition is -34.8% in test [1]; -15.6% in test [2]; -20% in test [3]; -64% in test [4]; 5.05% in test [5]; -17.1% in test [6].
On to `NC(=O)NC(=O)C1C2CC3OC(=O)C1C3C2` (stereo not given), for which the growth inhibition in test [1] was 13.6%; in test [2], -4.35%; in test [3], -3.2%; in test [4], -37.9%; in test [5], 2.45%; in test [6], 20.9%.
Consider `CC1CC(=O)CC[C@@H]1OCc1ccccc1` (stereo not given in full), for which the growth inhibition in test [1] is 5.95%; in test [2], -17.4%; in test [3], -5.05%; in test [4], 19.9%; in test [5] it was -8.95%; in test [6], 16.7%.
With `O=C1/C(=C\c2ccccn2)c2ccccc2N1Cc1ccccc1`, the growth inhibition is 7.6% in test [1]; 1.25% in test [2]; 8.75% in test [3]; 16.9% in test [4]; 11.2% in test [5]; 22.3% in test [6].
Take `COC(=O)c1ccccc1N=NNc1ccc2c(=O)c3ccccc3[nH]c2c1`: the growth inhibition in test [1] was 23.8%; in test [2] it was 1.7%; in test [3], 22.1%; in test [4], 34.5%; in test [5] it was 11.6%; in test [6], 66%.
As for `O=C(CCc1cc(O)cc(O)c1)NCCc1cc(OCc2ccccc2)cc(OCc2ccccc2)c1`, the growth inhibition in test [1] was 28.7%; in test [2], 24.7%; in test [3] it was 45%; in test [4] it was 33.2%; in test [5] it was 27.1%; in test [6], -42.6%.
As for `Cc1cc(=O)c2c(=O)n(-c3ccccc3)[nH]c2[nH]1`, the growth inhibition is -34.7% in test [1]; -13.1% in test [2]; -11.2% in test [3]; -27.2% in test [4]; -13.4% in test [5]; -6.35% in test [6].
Turning to `COC(=O)c1cc(C(=O)c2ccccc2)cc2c1c(=O)[nH]c1ccccc12`, the growth inhibition in test [1] was -0.95%; in test [2], -7.5%; in test [3], -16.4%; in test [4], -5.7%; in test [5], -23.9%; in test [6], 6.75%.
In the case of `O=c1c2ccccc2c2cc3nc4ccc([N+](=O)[O-])cc4c(=O)n3c3cccc1c23`, the growth inhibition is -0.15% in test [1]; -2.65% in test [2]; -15.7% in test [3]; 6.15% in test [4]; -4.9% in test [5]; -10.4% in test [6].
Regarding `Cc1ccc(S(=O)(=O)NC(C)C(=O)O)cc1` (stereo not given), the growth inhibition in test [1] was -1.5%; in test [2], -6.65%; in test [3], 4.9%; in test [4], 3.2%; in test [5] it was -7.65%; in test [6], 4.6%.
On to `C[C@@]12CCC3C1C=C1C(=O)c4cc(O)ccc4C(=O)[C@]1(O2)[C@@]3(C)C=O`, for which the growth inhibition in test [1] was -10.7%; in test [2], 2%; in test [3] it was 78.8% (active); in test [4], 51.1%; in test [5], 76.3% (active); in test [6], 89.7% (active).
With `Nc1ccc(S(=O)(=O)n2c(=O)oc3cc(Cl)ccc32)cc1`, the growth inhibition was 0.75% in test [1]; 5.75% in test [2]; 8.9% in test [3]; -6.7% in test [4]; 14.1% in test [5]; 19.8% in test [6].
Consider `COc1ccc(C=C(c2ccc(OCc3ccccc3)cc2)c2ccc(OCc3ccccc3)cc2)cc1`, for which the growth inhibition in test [1] was 13.2%; in test [2] it was -7.7%; in test [3], 6.55%; in test [4] it was 7.5%; in test [5] it was -28.1%; in test [6], -28.1%.
For `Oc1ccc(Cl)cc1CN1CCOCC1`, the growth inhibition in test [1] is 31.3%; in test [2], 11.6%; in test [3], 36.1%; in test [4], 21.5%; in test [5] it was 13.3%; in test [6], 34.5%.
In the case of `COC(=O)C1=C(C(=O)OC)SC(=CC#CC=C2SC(C(=O)OC)=C(C(=O)OC)S2)S1`, the growth inhibition in test [1] was 9.5%; in test [2], -3.35%; in test [3], 9.45%; in test [4], -59.7%; in test [5], -12.8%; in test [6], 1.6%.
For the compound `COc1cc2c(cc1OC)C(C(c1ccccc1)c1ccccc1)N(C)CC2` (stereo not given), the growth inhibition is 9.9% in test [1]; 9.25% in test [2]; -16.7% in test [3]; 20.6% in test [4]; 3.25% in test [5]; 20.6% in test [6].
As for `Cc1ccc2c(c1)C(=O)c1cc(C)cc(C(=O)O)c1-2`, the growth inhibition in test [1] is -22.6%; in test [2], -5.05%; in test [3], 4.5%; in test [4], -40%; in test [5], 1.65%; in test [6] it was -16.7%.

The record behind these values is PubChem BioAssay (NCI).
